# Assay outcomes as filed in PubChem BioAssay.
# The list is not random: actives were taken first. Their share in the collection is about 0.93%.
# CDC25B CDK2 inh: human CDC25B-CDK2/CyclinA binding inhibition; z-score (no concentration beside the values); 94,000 tested, 0.72% active; HTRF CDC25B-CDK2/CyclinA binding, anti-His/anti-Flag; hits give high values; AID 1259370; in the data active = z-score above about 3.2
# HIV TAR-Tat: HIV-1 TAR-Tat binding disruption; HIV-1 TAR RNA, Tat peptide displacement FRET; hits give high values; z-score (concentration not given with the values); 100,000 tested, 0.6% active; AID 1259389; active = z-score of 3 or more in at least 2 runs
# A number is an active result; - = inactive; . = no result given.
SMILES,CDC25B CDK2 inh,HIV TAR-Tat
Cc1ccc(-n2c(C)c3c(C)nn4cc(C)cc4c3c2C)cc1,-,.
CCOC(=O)Cn1cnc2nn(-c3ccccc3)cc2c1=O,-,5.1
CCOC(=O)C1CCCN(C(=O)c2sc3nc(C)nc(N4CCC(C)CC4)c3c2C)C1 (configuration not stated),-,.
Nc1ccc2nc(/C=C/c3ccccc3)[nH]c2c1,-,-
CC1(C)CC(=O)c2cc(-c3nc(-c4ccc(Br)cc4)cs3)c(=O)[nH]c2C1,-,-
N#CC1=C2SCN(c3ccc(Br)cc3)CN2C(=O)CC1c1ccccc1 (configuration not stated),5.95,-
Cc1ccccc1N1CSC2=C(C#N)C(c3ccccc3)CC(=O)N2C1 (configuration not stated),5.36,-
Cc1cccc(C(=O)N2c3ncnn3C3(CCCCC3)[C@@H]3CCCC[C@@H]32)c1,-,9.19
CC(C)CCNC(=O)c1ccc2c(=O)[nH]c3c(C(=O)NC(C)C)sc(=S)n3c2c1,.,-
O=C(CCc1nc(-c2cccs2)no1)NC1CCCC1,-,-
Cc1ccc(-c2cc3c4c(C)n(C5CCCCC5)c(C)c4c(C)nn3c2)o1,-,17
S=C(Nc1ccc2nc3c4ccccc4c4ccccc4c3nc2c1)NC1CC1,7.1,.
CCOC(=O)N1CCc2c(sc3c2C(=O)NC(c2ccccc2)N3)C1 (configuration not stated),-,-
O=C(c1cc(O)c(O)c(O)c1)c1ccc(O)c(O)c1O,.,33
O=C(O)c1cc(-c2ccccc2)nc2n[nH]c(-c3ccccc3)c12,.,-
CCOC(=O)C1CCN(c2cc(NCCCN(C)C)c3c4c(onc24)-c2ccccc2C3=O)CC1,-,-
O=C1c2cccc3c(N4CCOCC4)ccc(c23)C(=O)N1c1cccc(O)c1,-,-
COc1ccc(NC(=O)NC(C)c2c(-n3cccc3)sc3c2CCCC3)cc1OC (configuration not stated),11,-
CN1CCN(c2cc(N3CCCCC3)c3c4c(onc24)-c2ccccc2C3=O)CC1,5.6,-
CCOC(=O)c1[nH]c2sc3c(c2c1N)CCCC3,17,5.2
CCC(=O)N1CCc2cc(Br)cc(S(=O)(=O)CCC(=O)N3CCC(C)CC3)c21,-,.
CN(C)c1ccc(NC(=O)CSc2nc3c(c(=O)[nH]2)CCC3)cc1,-,-
COC(=O)c1[nH]c2sc3c(c2c1N)CCCC3,14,7
Cc1ccc(-c2nsc(NC(=O)c3cc(=O)c4cc(C)c(C)cc4o3)n2)s1,-,-
c1ccc(-c2noc(-c3cccc4ccccc34)n2)nc1,11.9,-
SMILES,CDC25B CDK2 inh,HIV TAR-Tat
COc1cc(C2C=C(C(=O)O)Nc3ncnn32)cc(Br)c1O (configuration not stated),.,-
CC(C)c1ccc(S(=O)(=O)N2CCCC(c3nc(-c4ccccc4Cl)no3)C2)cc1 (configuration not stated),.,-
Cc1oc2c(O)c(O)ccc2c(=O)c1-c1ccccc1,-,.
O=C(O)c1cc(=O)c2ccccc2[nH]1,-,-
Cc1nn2c(=O)cc(CSc3nc(-c4ccco4)nc4cc(=O)[nH]n34)nc2s1,.,-
Cc1ccc(N2CSC3=C(C#N)C(c4ccccc4)CC(=O)N3C2)cc1Cl (configuration not stated),5.59,-
COc1cc2nc(N3CCCN(C)CC3)nc(NC3CCN(Cc4ccccc4)CC3)c2cc1OC,-,5.1
CCOCCCNC(=O)c1ccc2c(=O)[nH]c3c(C(=O)NC4CCCC4)sc(=S)n3c2c1,.,-
COc1ccc(Nc2cc(N3CCC(=O)CC3)c3noc4c3c2C(=O)c2ccccc2-4)cc1,-,-
Cc1cccc(Cn2cc3c(=O)[nH]nc-3c3cc(F)ccc32)c1,-,-
Nc1ccc(F)c(-c2nnc(-c3ccccc3)o2)c1,.,33
CCc1nn(CCCC(=O)NCCCN2CCCC2)c(=O)c2cc3oc(C)cc3n12,-,-
O=C(NCCCn1ccnc1)C(=O)Nc1c2c(nn1-c1ccc(F)cc1)CSC2,.,-
C[C@@H]1O[C@@H](O[C@H]2[C@H](Oc3cc(O)c4c(c3)O[C@H](c3ccc(O)cc3)CC4=O)O[C@H](CO)[C@@H](O)[C@@H]2O)[C@H](O)[C@H](O)[C@H]1O,.,-
CC(C)Cc1nnc2sc(NC(=O)c3ccco3)nn12,-,11.5
O=c1[nH]c(=S)[nH]c2sc3c(c12)CCCC3,-,.
CN1CCN(C(=O)c2ccc(-n3ccc4ccccc43)s2)CC1,.,-
COc1ccc(O)c(-c2nc3c(c(=O)[nH]2)Cc2c(CO)cnc(C)c2O3)c1,-,11
O=C(O)c1cccc(CN2C(=O)C3CCCN3C(=O)c3ccccc32)c1 (configuration not stated),-,-
CCc1c(C)nc2ncnn2c1Nc1ccc(C(C)C)cc1,.,-
CCc1cc(=O)n2[nH]c(NCc3cc(F)cc(F)c3)nc2n1,-,-
O=c1c(-c2ccc(O)cc2)coc2cc(O)cc(O)c12,-,-
CCOc1cc(C2Nc3cccc4cccc(c34)N2)ccc1O,-,8
COC(=O)c1ccccc1Nc1c(-c2ccccc2)c(=O)c1=O,.,-
ON=C(c1nc2ccccc2[nH]1)c1nc2ccccc2[nH]1,-,.
SMILES,CDC25B CDK2 inh,HIV TAR-Tat
CCOc1cccc2c1Oc1[nH]c(-c3ccc(C(=O)OC)cc3)nc(=S)c1C2,-,-
CCOC(=O)CN1CSC2=C(C#N)C(c3ccc(Cl)cc3)CC(=O)N2C1 (configuration not stated),3.8,-
O=c1[nH]c(SCCCOc2ccc(Cl)cc2)nc2c1CCC2,-,-
Cc1nc2cc(Nc3nnc(-c4ccc(Cl)cc4)c4ccccc34)ccc2n1C,14.3,.
Cc1cccn2c(=O)c3cc(C(=O)Nc4ccc(S(N)(=O)=O)cc4)n(C)c3nc12,.,43.2
Cc1nc(-c2csc(S(=O)(=O)NCc3ccco3)c2)no1,.,-
COc1ccc(C2CC(=O)N3CN(Cc4ccccc4)CSC3=C2C#N)c(OC)c1 (configuration not stated),4.5,-
O=C(CSc1nnc(-c2cccnc2)o1)NCC1CCCO1 (configuration not stated),-,-
Cc1ccc(N2CSC3=C(C#N)C(c4cccc(F)c4)CC(=O)N3C2)cc1 (configuration not stated),4.71,-
N#CC1=C2SCN(Cc3ccccc3)CN2C(=O)CC1c1cccc(Br)c1 (configuration not stated),-,-
CC1(C)CC(=O)c2c(oc3ccc(NS(=O)(=O)c4ccc(Br)cc4)cc23)C1,-,-
Cc1ccccc1N1CSC2=C(C#N)C(c3cccc(F)c3)CC(=O)N2C1 (configuration not stated),8,-
O=C(Nc1cccc2c1CCCC2)NC1COc2ccccc2C1 (configuration not stated),.,-
CCC1(C)Cc2ccccc2C(NC(=O)N2CCCC2)=C1C#N (configuration not stated),-,-
O=C(NCCCN1CCCC1)c1nc(CS(=O)(=O)c2ccc(Cl)cc2)no1,.,-
O=C(Nc1ccc(Br)cc1)c1cccc(-n2cnnc2)n1,.,-
Cn1cc(S(=O)(=O)NCc2ccc(Cl)cc2)c(S(=O)(=O)NCc2ccc(Cl)cc2)c1,.,-
Cc1ccc(C2CC(=O)N3CN(C)CSC3=C2C#N)cc1 (configuration not stated),-,-
O=c1cc(-c2ccccc2)oc2ccc(-c3nn[nH]n3)cc12,-,.
CCCS(=O)(=O)Cc1nnc(-c2cccs2)o1,-,.
